# Assay results published in PubChem BioAssay AID1672 (Johns Hopkins Ion Channel Center, 2009).
# Out of some 310,000 compounds screened, about 2,600 (0.84%) were called active. This is one part of a sample in which actives are shown more often than they occur. Values without a mark were called inactive.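 Rule for the calls: active = fluorescence ratio B-score at or below minus 3 SD of library scores, with starting-brightness B-score within 2 SD (cut at about -4.2 in these data); inactive = the rest.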
# Target: Inward rectifier potassium channel 2 (Mus musculus) (UniProt P35561)
# Assay: blocks the mouse Kir2.1 inward-rectifier potassium channel (AID 1672);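 note: channel flux triggered by added potassium and thallium sulfate stimulus; B-score of peak minus minimum fluorescence over baseline after thallium stimulus; more negative B-score means stronger Kir2.1 block with less thallium influx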
# Details: HEK293-Kir2.1, FluxOR thallium flux fluorescence; at 10 µM; active compounds read low
# Chain of Inward rectifier potassium channel 2 (Mus musculus) (P35561 whole entry, looked up): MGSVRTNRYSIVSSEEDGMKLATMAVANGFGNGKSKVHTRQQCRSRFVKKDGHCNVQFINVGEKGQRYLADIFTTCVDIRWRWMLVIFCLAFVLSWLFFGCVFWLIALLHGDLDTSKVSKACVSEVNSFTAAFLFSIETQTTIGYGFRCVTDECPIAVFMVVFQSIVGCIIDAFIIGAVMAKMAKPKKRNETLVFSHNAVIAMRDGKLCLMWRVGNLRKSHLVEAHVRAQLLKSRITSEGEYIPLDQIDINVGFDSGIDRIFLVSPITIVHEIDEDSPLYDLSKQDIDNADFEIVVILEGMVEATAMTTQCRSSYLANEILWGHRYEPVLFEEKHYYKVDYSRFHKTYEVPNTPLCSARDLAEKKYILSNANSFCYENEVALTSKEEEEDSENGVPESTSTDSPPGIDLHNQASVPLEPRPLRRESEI
row,Structure (SMILES),B-score
1,CC1(C)CC(N2CCN(C(c3ccccc3)c3ccccc3)CC2)=CC(=[N+]2CCCCC2)C1,-9.72 (active)
2,COc1ccc(S(=O)(=O)N2CCCCC2)cc1NC(=O)c1cc([N+](=O)[O-])ccc1N1CCOCC1,-0.55
3,COc1ccc(Nc2cc(Cl)ccc2C(=O)O)cn1,2.53
4,Cc1nc2c(c(C)nn2-c2ccccc2)c(C)c1C,-0.74
5,COc1ccc2c(c1)C=CC1(O2)N(CCO)c2ccccc2C1(C)C (configuration not stated),-6.82 (active)
6,CC(C)(c1ccccc1)c1ccc(OCCN2CCCC2)cc1,-6.84 (active)
7,Cc1ccc2nc(Nc3ccccc3O)nc(-c3ccccc3)c2c1,-0.47
8,Cn1c(CO)cnc1SCc1ccccc1,0.48
9,COc1ccc(S(=O)(=O)NCCc2c[nH]c3ccccc23)cc1OC,-1.99
10,CCOc1ccc(C(=O)Nc2cc(Cl)ccc2-n2cncn2)cc1OC,-2.32
11,O=C(Nc1cn(-c2ccccc2)nc1-c1ccccc1)c1ccccc1,0
12,COCCCNC(=S)N(Cc1ccccc1)Cc1ccc(F)cc1,-4.64 (active)
13,O=C(NN1CCOCC1)c1cccc(F)c1,0.11
14,c1ccc(Cc2ccc(OCCn3ccnc3)cc2)cc1,-1.84
15,CC1C(=O)N2CCCc3cc(S(=O)(=O)NCc4ccc(F)cc4)cc1c32 (configuration not stated),-0.21
16,Cc1ccccc1NC(=O)COc1cccc2c1CCNC2=O,-0.1
17,CCNC(=S)Nc1cccc(Cl)c1C,0.45
18,COc1cccc(CC2(CO)CCCN(Cc3ccc(OC(F)F)cc3)C2)c1 (configuration not stated),-1.05
19,CCCNC(=O)c1onc(CSc2ccc(F)cc2)c1C(=O)NC(C)C,-1.25
20,CN1CCN(C2Cc3ccc(Cl)cc3Sc3ccc(F)cc32)CC1 (configuration not stated),-1.17
21,CCOc1ccccc1OCC(=O)Nc1ccccc1C(=O)NC1CC1,-2.1
22,COc1ccc(NC(=O)CN(C)C(=O)/C=C/c2cn(Cc3ccccc3)nc2-c2cccnc2)cc1,0.01
23,COc1ccc(C(CCNCc2ccccc2F)c2ccc(F)cc2)cc1 (configuration not stated),-9.19 (active)

row,Structure (SMILES),B-score
1,Cc1ccc(C)c(CN2CCC(CNC(=O)Nc3ccc(C)c(F)c3)CC2)c1,-0.54
2,O=C(COc1coc(CN2CCN(c3ccccc3)CC2)cc1=O)N1CCc2ccccc21,0.28
3,Cc1ccc2nc(Nc3ccccc3)cc(C)c2c1,1.96
4,COc1cccc2[nH]c(C(=O)NCCc3ccccc3)cc12,0.06
5,CCOc1cc(C(=O)Nc2ccc(S(=O)(=O)Nc3cnc4ccccc4n3)cc2)cc(OCC)c1OCC,1.91
6,CCCC[C@@H]1CN=C(N)N1CCCC,0
7,CCN(CC)CCC(c1ccc2c(c1)OCO2)c1c(OC)cc(OC)c2c(-c3ccccc3)cc(=O)oc12 (configuration not stated),-6.31 (active)
8,Cc1[nH][nH]c(=O)c1C(c1ccc(-c2ccc(Cl)cc2)o1)c1c(C)[nH][nH]c1=O,-9.44 (active)
9,COc1ccc(OCC(O)CN(C)C(=O)C(C)Oc2ccccc2)cc1 (configuration not stated),-0.09
10,c1ccc(C2CNCc3c2ccc2ccccc32)cc1 (configuration not stated),-11.2 (active)
11,COc1cccc(CNCCc2c[nH]c3ccccc23)c1OCc1ccccc1F,-12 (active)
12,c1ccc(CSc2nnc(-c3ccco3)n2Cc2ccccc2)cc1,-8.28 (active)
13,COc1cc(/C=N/Nc2ccc(C)cc2)cc(Br)c1O,-0.11
14,COC(=O)[C@@]12CCCN1[C@H](c1ccc(-c3ccc(F)cc3)c(OC)c1)[C@H]1C(=O)N(C)C(=O)[C@H]12,-0.2
15,CCOc1ccc(NC(=O)COc2ccc(C(=O)N3CCC(C(N)=O)CC3)cc2OC)cc1,1.65
16,C=CCNC(=S)N/N=C/c1ccc(OCc2ccccc2)cc1,-1.45
17,CCOc1ccc(/C=C/C(=O)N(CC)CC(=O)NCc2cccs2)cc1OC,0.23
18,Cc1ccc(N2CC(C(=O)N3CCC4(CC3)CC(=O)c3ccccc3O4)CC2=O)cc1C (configuration not stated),0.05
19,CCN(CC)CCOC(=O)c1ccc(NC(=O)CNC(=O)c2ccccc2)cc1,0.63
20,O=C(CSc1nnc(-c2cccnc2)n1Cc1ccco1)c1ccc(Cl)cc1,-3.48
21,O=C(/C=C/c1ccc(Cl)cc1Cl)c1cccnc1,-4.49 (active)
22,CC1CCN(C(=O)COC(=O)c2cc(S(=O)(=O)N3CCOCC3)ccc2Cl)CC1,-1.43
23,CN(c1ccccc1)S(=O)(=O)c1ccc(NC(=O)COc2ccccc2)cc1,-1

row,Structure (SMILES),B-score
1,CSc1ccc(Cl)c(C(=O)OCC(=O)N2CC(C)OC(C)C2)c1 (configuration not stated),-0.84
2,Cc1cc(=O)oc2cc(NC(=O)C(C)Oc3ccccc3)ccc12 (configuration not stated),0.76
3,O=C(c1ccc(Cl)s1)N(Cc1nnc(-c2ccccc2Cl)o1)C1CC1,1.76
4,Cc1ccc(S(=O)(=O)N2CCN(C(=O)Cc3sc(C)nc3-c3ccc(F)cc3)CC2)c(C)c1,-0.03
5,CCc1nc(SCC(=O)NNC(=O)c2ccc(C)cc2)c2ccccc2n1,-1.13
6,Cc1ccc(NC(=S)N(CCCN2CCCC2)Cc2cccn2Cc2ccc(Cl)cc2)cc1,-8.85 (active)
7,CC1(C)NC(=O)N(CCCCSc2ccc(Cl)cc2)C1=O,-6.38 (active)
8,O=C(CSc1nnc(-c2cccs2)n1Cc1ccco1)c1ccc2c(c1)OCO2,-4.78 (active)
9,OC(CNCc1ccc2c(c1)OCO2)COc1ccccc1 (configuration not stated),0.51
10,Cc1ccc(NC(=S)N(CCCN2CCC(C)CC2)Cc2ccco2)cc1,-0.74
11,COc1cc(/C=N/NC(=O)c2cc(-c3ccccc3C)nc3ccccc23)cc(OC)c1O,0.05
12,CCOC(=O)c1c(C)[nH]c(C)c1S(=O)(=O)N(C)CC(=O)Nc1ccccc1C,-0.21
13,Cc1ccc(OCC(=O)OC(C)CN(C)Cc2ccccc2)cc1 (configuration not stated),0.74
14,O=C(O)[C@@H]1CCCN1c1ncnc2sc3c(c12)CCC3,0.12
15,O=C(CCl)N(Cc1cccc([N+](=O)[O-])c1)c1cccc(Cl)c1,-5.7 (active)
16,C/C(=N\NC(=O)COc1ccc(C)cc1[N+](=O)[O-])c1ccc2c(c1)OCCO2,0.54
17,CCCCn1c(N)c(N(CC(C)C)C(=O)c2cccc(S(=O)(=O)N3CCN(C(C)=O)CC3)c2)c(=O)[nH]c1=O,-1.82
18,CCCCCC(=O)N1CCN(S(=O)(=O)c2ccc3c(c2)OCCCO3)CC1,-1.7
19,O=C(Cc1ccc(S(=O)(=O)N2CCOCC2)s1)NCCOc1ccccc1F,-0.88
20,CCC(c1nnc(SCC(=O)NNC(=O)c2ccccc2)n1Cc1ccccc1)N(C)C (configuration not stated),0.93
21,CN(C)S(=O)(=O)c1ccc(N2CCCC2)c(C(=O)Nc2ccc(Br)cc2F)c1,-0.29
22,COCCNC(=S)N(Cc1cccnc1)Cc1ccc(OC)c(OC)c1,-0.71
23,CCN(CC)CCn1cnc2c1c(=O)[nH]c(=O)n2Cc1ccccc1,0.13

row,Structure (SMILES),B-score
1,CCCCCCCCCCOC(=O)Cn1c(COc2cccc(OC)c2)[n+](C)c2ccccc21,-8.13 (active)
2,COc1ccc(CCNC2=C(Cl)C(=O)N(Cc3ccccc3)C2=O)cc1OC,-1.89
3,CCOC(=O)c1cc(C(C)C)sc1NC(=O)COC(=O)c1nccnc1N,-0.16
4,CCCCCOc1ccc(CSC2=NCCN2)cc1[N+](=O)[O-],-0.86
5,O=c1[nH]c(/C=C/c2cccc(Br)c2)nc2ccccc12,0.39
6,CC(O)CNCCOc1cccc(Oc2ccccc2)c1 (configuration not stated),-2.96
7,CCCCOc1ccc(C(=O)NCc2ccncc2)cc1,0.24
8,O=C(NC(Cc1ccccc1)C(=O)N1CCCC(C(F)(F)F)C1)c1ccccc1 (configuration not stated),-0.03
9,Cc1cc(NC(=O)C(C)SCC(=O)Nc2ccccc2N2CCCCC2)no1 (configuration not stated),-4.17
10,CN(Cc1c(F)cccc1Cl)C(=O)CNC(=O)c1ccc2c(c1)OCO2,0.45
11,Cc1cccc(N2CC(C(=O)Nc3ccccc3N3CCCC3)CC2=O)c1C (configuration not stated),0.2
12,COc1cc(S(=O)(=O)N2CCN=C2c2ccccc2)ccc1Cl,-5.41 (active)
13,CCn1c(Cc2cccs2)nnc1SCC(=O)c1ccc(C)cc1,-4.88 (active)
14,O=C(NC1CCN(Cc2ccccc2)CC1)c1c(F)cccc1F,0.03
15,COc1cc2ccccc2cc1C(=O)Nc1ccncc1,-0.09
16,COc1ccc(C(=O)c2c3ccc([N+](=O)[O-])cc3[n+]([O-])n2CCCN)cc1,0.68
17,CCOCCCNCc1cc(Br)ccc1OCC,-0.16
18,Cc1ccc(C(C)C)cc1OCCN1CCCC1,-1.08
19,COc1ccc(S(=O)(=O)NCc2cccnc2)cc1NC(=O)c1ccc(C)cc1,-1.69
20,O=C(NCc1ccccn1)Nc1ccc(Cl)cc1,0.46
21,[O-][n+]1ccc(OCc2ccccc2)cc1,0.47
22,COC(=O)c1c(-c2ccsc2)oc2ccc(-c3cc(OC)c(OC)c(OC)c3)cc12,0.77
23,CCOc1ccc(CCNC(=O)COC(=O)c2ccc(F)c(S(=O)(=O)N3CCOCC3)c2)cc1OCC,0.3
